Assay results from PubChem BioAssay AID588458 (Sanford-Burnham Center for Chemical Genomics, 2011).
About 3,000 (0.83%) of roughly 360,000 compounds were called active. Rule as the data show it: active = inhibition above about 50%; inactive = the rest. Only a selection was taken, and actives are over-represented in it overall.

target: DNA (cytosine-5)-methyltransferase 1 (Homo sapiens) (UniProt P26358); assay: human DNMT1 methyltransferase inhibitors, primary screen, biochemical, molecular beacon, fluorescence, HinP1I cleavage, uHTS (AID 588458); settings: at 10 µM, stronger effect = higher value
Sequence (P26358 504-1616 limits assumed): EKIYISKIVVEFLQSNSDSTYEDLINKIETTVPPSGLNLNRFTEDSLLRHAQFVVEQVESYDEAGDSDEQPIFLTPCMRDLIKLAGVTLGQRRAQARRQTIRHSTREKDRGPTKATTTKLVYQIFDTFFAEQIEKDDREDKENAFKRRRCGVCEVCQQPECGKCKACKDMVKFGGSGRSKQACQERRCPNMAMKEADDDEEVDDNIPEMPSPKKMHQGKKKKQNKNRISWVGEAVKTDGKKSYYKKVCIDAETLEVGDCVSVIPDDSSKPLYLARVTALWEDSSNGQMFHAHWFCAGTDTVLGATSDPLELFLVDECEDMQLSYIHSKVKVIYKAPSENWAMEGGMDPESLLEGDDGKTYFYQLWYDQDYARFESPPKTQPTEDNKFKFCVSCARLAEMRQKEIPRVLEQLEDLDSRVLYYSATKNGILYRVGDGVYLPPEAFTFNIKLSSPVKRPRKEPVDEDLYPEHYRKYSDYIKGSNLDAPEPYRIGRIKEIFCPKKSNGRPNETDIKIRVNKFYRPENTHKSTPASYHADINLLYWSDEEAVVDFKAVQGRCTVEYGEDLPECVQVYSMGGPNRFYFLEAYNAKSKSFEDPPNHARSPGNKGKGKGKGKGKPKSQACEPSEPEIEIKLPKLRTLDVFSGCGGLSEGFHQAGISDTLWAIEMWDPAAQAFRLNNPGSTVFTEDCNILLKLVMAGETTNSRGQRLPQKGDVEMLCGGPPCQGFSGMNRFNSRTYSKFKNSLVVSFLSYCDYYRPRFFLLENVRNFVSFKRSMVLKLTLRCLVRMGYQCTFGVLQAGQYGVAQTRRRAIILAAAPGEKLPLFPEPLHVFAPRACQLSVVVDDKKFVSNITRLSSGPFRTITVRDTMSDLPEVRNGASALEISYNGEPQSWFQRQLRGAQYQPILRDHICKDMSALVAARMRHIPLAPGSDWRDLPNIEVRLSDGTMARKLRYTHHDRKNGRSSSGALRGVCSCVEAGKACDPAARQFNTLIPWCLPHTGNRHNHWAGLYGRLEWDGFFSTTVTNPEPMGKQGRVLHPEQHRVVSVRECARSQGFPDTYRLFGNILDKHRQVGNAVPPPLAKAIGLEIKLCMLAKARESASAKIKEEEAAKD

Structure (SMILES) | inhibition (reported as % activation of signal)
CCOc1cc(NC(=O)c2ccco2)c(OCC)cc1NC(=O)COc1ccccc1 | 67.3% (active)
O=C(NC1CCCC1)C(NS(=O)(=O)c1ccc(Br)s1)c1ccccc1 (centres undefined) | 3.01% (inactive)
CCCCC(=O)N(c1ccc(OC)cc1)C1C=CS(=O)(=O)C1 (centres undefined) | -1.75% (inactive)
Cc1ccc(NS(=O)(=O)c2c(C)[nH]c(C)c2C(=O)N2CCCCC2)c(C)c1 | 12.2% (inactive)
C=CCC[C@H](Cc1ccc(F)cc1)C(=O)OC[C@@H](Cc1c[nH]c2ccccc12)NC(=O)[C@H](CC=C)CC(=O)N[C@H](CO)Cc1ccccc1 | 4.02% (inactive)
O=C(COC(=O)CCc1c[nH]c2ccccc12)Nc1cccc(Cl)c1 | -4.28% (inactive)
OCCCC1CCCCN1Cc1nc(Cc2ccccc2Cl)no1 (centres undefined) | 0.35% (inactive)
COc1ccc(OCC(=O)NNC(=O)C2CCC2)cc1 | 0.09% (inactive)
O=C(c1ccc(F)cc1)c1cn(Cc2ccc(F)cc2)c2cc3c(cc2c1=O)OCCO3 | -8.26% (inactive)
N#Cc1c(NC(=O)CCCN2C(=O)c3ccccc3C2=O)oc(-c2ccccc2)c1-c1ccccc1 | -7.82% (inactive)
Cc1ccccc1NC(=O)CN1C(=O)N/C(=C\c2cccn2-c2cccc(C(=O)O)c2)C1=O | 92.6% (active)
O=C1/C(=C\c2ccc([N+](=O)[O-])cc2)CS(=O)(=O)C/C1=C/c1ccc([N+](=O)[O-])cc1 | 101% (active)
CC(C)C[C@H](NC(=O)C1CC(=O)N(c2ccc3c(c2)OCCO3)C1)C(=O)NC1CCCC1 (some centres undefined) | -0.87% (inactive)
Cc1ccc2nc(-c3ccco3)c(Cc3cccc(Cl)c3)n2c1 | -0.88% (inactive)
CC(=O)c1ccc(Nc2nc(C(N)c3ccccc3)cs2)cc1 (centres undefined) | 80.3% (active)
O=C1C(Cl)=C(Oc2ccccc2)C(=O)c2ccccc21 | 78.2% (active)
COCCNC(=O)CCCn1c(=O)c2ccccc2n(Cc2cccc([N+](=O)[O-])c2)c1=O | -1.32% (inactive)
CC1CCN(C(=O)COC(=O)CCC(=O)c2cccs2)CC1 | 0.68% (inactive)
O=C1CC(Cc2ccc(Cl)cc2)C(=O)N1c1cc(Cl)ccn1 (centres undefined) | 1.99% (inactive)
CCCCNC(=O)C1CCCNC1=O (centres undefined) | 2.28% (inactive)
CCN(CC(=O)Nc1ccc(OC)cc1)C(=O)c1ccc(=O)n(Cc2ccccc2)n1 | 4.56% (inactive)
CC(CO)N1CCS(=O)(=O)CC1 (centres undefined) | 4.55% (inactive)

Structure (SMILES) | inhibition (reported as % activation of signal)
CSc1ncccc1C(=O)Nc1ccc(C)cn1 | -0.42% (inactive)
CCOc1cc(CNCCN(C)C)c(Cl)cc1OCC(=O)NCCc1ccccc1 | 2.37% (inactive)
Oc1ccc2ccc3cccc[n+]3c2c1 | 59% (active)
CCN(CC)S(=O)(=O)c1ccc(NC(=O)c2cccnc2Cl)c(NC(=O)c2cccnc2Cl)c1 | -0.07% (inactive)
COc1ccc(Cc2nnc(NC(=O)Cc3cccs3)s2)cc1 | 113% (active)
O=C(COC(=O)Cc1ccc(Cl)cc1Cl)NCc1ccco1 | -2.23% (inactive)
Cc1ccc(NC(=O)c2cnc(SCC(=O)NCC3CCCO3)n(C)c2=O)cc1 (centres undefined) | -0.68% (inactive)
CC(C)C1CC2=C(C(=O)OC(C)(C)O2)C(c2ccc(F)cc2)O1 (centres undefined) | 0.41% (inactive)
CC(C)CC(CCc1ccccc1)OS(N)(=O)=O (centres undefined) | 4.1% (inactive)
CC(C)(C)c1ccc(S(=O)(=O)N2CCN(C(=O)c3ccc4c(c3)C(=O)N(Cc3ccncc3)C4=O)CC2)cc1 | -1.88% (inactive)
Cc1ccc(Cc2cncc(O)c2)cc1S(=O)(=O)O | 50.3% (active)
CCOC(=O)N1CC=C2C(C#N)=C(N)C(C#N)(C#N)[C@H](c3cccs3)[C@H]2C1 | 70.4% (active)
COCCNC(=O)Nc1ccc2nc(-c3ccco3)c(-c3ccco3)nc2c1 | 110% (active)
Cc1cc(O)c(Sc2ccccc2)c(=O)o1 | 4.53% (inactive)
O=C1COc2ccc(NC(=O)N3CCN(c4ccc(F)cc4)CC3)cc2N1 | -6.06% (inactive)
CC(C)(C)NC(=O)COC(=O)c1cc(Cl)ccc1[N+](=O)[O-] | 6.7% (inactive)
O=C(NCc1ccncc1)C1CCCN(S(=O)(=O)c2ccc(Br)cc2)C1 (centres undefined) | -0.42% (inactive)
Cc1cc(=O)oc2cc(OCC(=O)Nc3nnc(C4CC4)s3)ccc12 | -3.06% (inactive)
COc1ccc(S(=O)(=O)N2CCOC2CNC(=O)C(=O)NCc2ccncc2)cc1OC (centres undefined) | -1.09% (inactive)
O=C(NNC(=O)c1cc(-c2ccccc2Cl)nc2ccccc12)c1csc(N2CCOCC2)n1 | 1.75% (inactive)
CC1(C(=O)NS(=O)(=O)c2ccccc2)CCN1C(=O)Cc1ccc(-c2ccccc2)cc1 (centres undefined) | 3.68% (inactive)
CC(C)N(C(=O)CSc1nnc(NC2CC2)s1)c1ccccc1 | -1.85% (inactive)
